D1 potentiator = human D1 dopamine receptor positive modulation. HEK293 TREx D1 cells, calcium flux, dopamine EC20 potentiation. potentiation, % at 10 µM. actives 0.036% (n = 360,000). AID 504651; in the data active means potentiation above about 30%
TRHR enhancer = allosteric enhancers of human TRH receptor; P34981; TRHR cells, fluo-8 calcium fluorescence, EC20 TRH enhancement; enhancement, % at 2 µM; actives 0.66% (n = 360,000); in the data active means enhancement above about 30%
Target sequence (P34981 whole entry, looked up): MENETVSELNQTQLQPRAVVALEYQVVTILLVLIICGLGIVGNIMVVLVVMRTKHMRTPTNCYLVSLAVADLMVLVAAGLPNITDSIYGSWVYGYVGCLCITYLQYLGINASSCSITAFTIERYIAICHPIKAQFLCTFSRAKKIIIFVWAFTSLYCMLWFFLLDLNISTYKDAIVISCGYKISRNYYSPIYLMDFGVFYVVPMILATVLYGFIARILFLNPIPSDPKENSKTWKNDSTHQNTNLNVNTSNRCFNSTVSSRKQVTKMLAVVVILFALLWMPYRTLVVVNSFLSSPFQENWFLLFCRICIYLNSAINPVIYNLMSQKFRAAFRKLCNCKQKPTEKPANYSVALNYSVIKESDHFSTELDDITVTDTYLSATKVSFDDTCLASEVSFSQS
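TRHR-expressing cells loaded with fluo-8 calcium dye were read kinetically (ex 480/em 530) during compound addition, then stimulated with an EC20 of TRH (10 nM final). Enhancement of the Gq-mediated intracellular calcium response was scored.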
D1 antag = blocks dopamine activation of the human D1 receptor. P21728. HEK293 TREx D1 cells, calcium flux, dopamine EC80; active compounds read low. activity change, negative = inhibition, % at 10 µM. actives 3.2% (n = 360,000); in the data active means activity change below about -30%
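Tetracycline-induced HEK293 Trex D1 cells, force-coupled to calcium, dye-loaded; compounds added and read 180 s, then EC80 dopamine added and calcium flux tracked kinetically another 180 s.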
D1 agonist = human D1 receptor agonism; P21728; HEK293 T-REx D1 cells, calcium flux, agonist mode; activation, % at 2 µM; actives 1% (n = 360,000); AID 504660
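Agonism was scored from calcium flux recorded over 180 s (1 read/s) after pintool compound addition, following a 10-cycle baseline. Cells were inducible force-coupled HEK293 TREx D1, plated overnight at 30 C and loaded with no-wash calcium dye.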
USP1-UAF1 inh = USP1/UAF1 (human) deubiquitinase inhibition; O94782; recombinant USP1/UAF1, Ub-Rhodamine cleavage fluorescence; Potency, µM (highest dose often 57.1 µM), actives largely listed as inhibitors; actives 0.23% (n = 390,000); AID 743255; active means well fitted inhibition curve with a large enough effect; inconclusive means small, poorly fitted or top-dose-only effect; inactive means no such curve, though single readings can be large or run the other way; further: nearly all actives have a fitted effect of over 60% in size
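Step one: compound is pinned into 1nM USP1/UAF1 in HEPES pH 7.8 buffer with TCEP. Step two: 15 min room-temperature incubation. Step three: Ub-Rho (150nM final) starts cleavage, tracked by fluorescence over six one-minute reads.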
TRHR ag = activates the human TRH receptor; AID 493084; actives 0.18% (n = 360,000); P34981; TRHR cells, calcium flux fluo-8, FDSS agonist mode; activation, % at 2 µM
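TRHR-expressing cells, plated overnight in medium with 10% serum, were loaded with fluo-8 calcium dye at room temperature. After a 10 s baseline, library compound was pin-added and calcium release was recorded kinetically (ex 480/em 530) as agonist response.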
Each line names hits and unclear results; the compound was inactive in the other large screens; ! = not active in a repeat. This is a sample that favours compounds with a hit; in the whole collection about 4.4% have one here. Unless noted, no stated cut-off is given here; in the data, active means activation above about 30%; inactive means the rest.

Nc1cc2nsnc2cc1Br	USP1-UAF1 inh 4.47µM
O=C(CN1C(=O)c2cccnc2Sc2ccccc21)Nc1cc(F)ccc1F	none
Cc1ccc(S(=O)(=O)NNC(=O)Nc2ccc(C)c(C)c2)c(C)c1	D1 antag -35
O=C(Nc1ccc(N2CCOCC2)c(Cl)c1)c1ccco1	D1 antag -33.7
CCCCCCSc1nsc(NC(=O)CCC)n1	D1 antag -39
Cc1ccc(Cl)cc1NC(=O)Cn1c(=O)n(C(C)C)c(=O)c2oc3ccccc3c21	none
COC(=O)C1=C(N)Oc2cc(C)n(CC3CCCO3)c(=O)c2C1c1ccc(Cl)c(Cl)c1 (configuration not stated)	none
CCC(=O)N(CCc1ccccc1)Cc1cc2cccc(C)c2[nH]c1=O	D1 antag -43
Cc1ccc(Nc2ncnc3c2nc2n3CCCC2)c(Br)c1	none
O=C(CCNC(=O)c1ccc(Cl)cc1)Nc1ccc(F)cc1F	D1 antag -46.9
COc1cccc(-n2ccnc2SCC(=O)Nc2nc3ccc(C)cc3s2)c1	none
CCC(C)Nc1sc(S(=O)(=O)CC)nc1S(=O)(=O)c1ccc(C)cc1 (configuration not stated)	none
Cc1csc(NC(=O)CSc2ncnc3c2cnn3-c2ccccc2Cl)n1	D1 antag -30.9
CC(NC(=O)CCSCCC(=O)NC(C)c1ccccc1)c1ccccc1 (configuration not stated)	D1 antag -45.1
O=C(c1cccc(Cl)c1)N1CCC(c2nc3c(nnn3Cc3ccc(F)cc3F)c(=O)[nH]2)CC1	none
Brc1ccc(-c2csc(/N=C/N3CCCC3)n2)cc1	none
Cc1ccc(C)c(NC(=O)CSc2nnc(NC(=O)Nc3ccccc3)s2)c1	USP1-UAF1 inh inconclusive (no result: D1 antag)
CC(C)CC(NC(=O)C1CCC(C)CC1)C(=O)Nc1ccccn1 (configuration not stated)	D1 antag -32
COc1ccc(/C=N/NC(=O)CNC(=O)c2ccc3c(c2)OCCO3)c(C(=O)O)c1OC	TRHR enhancer 30
CCOc1ccc(CNC(=O)C2CCCN(S(=O)(=O)c3ccc4c(ccn4C)c3)C2)cc1 (configuration not stated)	none
CCOC(=O)C1(Cc2ccc(OC)cc2)CCN(S(C)(=O)=O)CC1	none
CC(C)(C)c1ccc(C(=O)N2CCN(C(=O)c3ccco3)CC2)cc1	D1 antag -30
COc1cc(OC)c(NC(=O)Nc2c(C)n(C)n(-c3ccccc3)c2=O)cc1Cl	none
CC(=O)Nc1c(C)nn(-c2ccccc2)c1N1CCC(C(=O)Nc2cc(F)ccc2F)CC1	none
COC(=O)c1c(-c2ccc(OC)c(OC)c2)csc1N	D1 antag -34
CC(=O)Cc1nsc(NC(=O)c2ccc(F)cc2)n1	D1 antag -80
COC(=O)c1ccccc1NC(=O)NC1CC1	none
CCOC(=O)CSc1nc2cc(OC)c(OC)cc2c2nc(-c3ccccc3)nn12	none
Cc1nn(Cc2ccc(Cl)cc2)c(C)c1NC(=O)CSc1nc2c(c(C(F)(F)F)n1)CCc1ccccc1-2	none
COc1ccc(C(=O)Nc2nc(-c3ccc(Br)cc3)ns2)cc1	none
O=C(NC1CCN(C(=O)NC2CCCCC2)CC1)c1ccco1	none
CN(Cc1ccccc1)CC1CCCN(CCc2ccccc2F)C1 (configuration not stated)	none
COc1cccc(NC(=O)CN2C(=O)NC3(CCCC3)C2=O)c1	none
Cc1[nH]cnc1CSCCN	none
NC(=O)c1cc(Cl)cn(-c2ccccc2)c1=O	D1 antag -48 (no result: D1 potentiator)
CCOc1ccccc1N1CCN(Cc2cn[nH]c2-c2ccc(F)cc2)CC1	D1 agonist 43, USP1-UAF1 inh inconclusive
O=C(Nc1cccc(Br)c1)c1cc(S(=O)(=O)N2CCCCC2)c[nH]1	none
CCOC(=O)CC(=O)CSc1nc(-c2cccnc2)ccc1C#N	D1 agonist 34, USP1-UAF1 inh 32µM
COc1ccc(NCc2nnc(SCC(=O)c3ccc(OC)cc3)n2C)cc1	D1 antag -33
COc1ccc(-c2cc(C(F)(F)F)nc(SCC(=O)NCCc3ccc(OC)c(OC)c3)n2)cc1	none
COc1cccc(NC(=S)N(CCCN2CCOCC2)C(C)c2cc3cccc(OC)c3o2)c1 (configuration not stated)	D1 antag -68.5
CC(=O)c1ccc(NC(=O)c2cn(-c3ccccc3)nc2-c2ccc(Br)cc2)cc1	none
COc1cccc(-c2c(C(=O)N/N=C(\C)c3cccs3)nnn2-c2nonc2N)c1	D1 agonist 216
CCc1ccc(C(=O)COC(=O)c2cnc(C)cn2)cc1	D1 antag -33
COc1ccc(N=Cc2cc(Cc3ccccc3Cl)cc([N+](=O)[O-])c2O)cc1OC	USP1-UAF1 inh inconclusive
Cn1c(-c2ccc(F)cc2)cnc1NCc1cc2c(cc1[N+](=O)[O-])OCO2	D1 antag -77
CCC(Nc1ccc(-c2nc(-c3cccnc3)no2)cc1[N+](=O)[O-])c1ccccc1 (configuration not stated)	none
COc1cccc(C(=O)NCCc2csc3nc(-c4ccccc4F)nn23)c1OC	TRHR enhancer 35
COc1ccc(C(=O)NCCSCc2ccco2)cc1OC	D1 antag -34
O=C(NC1CCCCCCC1)c1ccco1	D1 antag -31
O=C(Nc1cc([N+](=O)[O-])ccc1O)c1ccc2c(c1)C(=O)N(Cc1ccco1)C2=O	TRHR enhancer 39.0, USP1-UAF1 inh inconclusive
Cc1ccc(-c2noc(-c3ccccc3NC(=O)C3CC(=O)N(c4ccccc4C)C3)n2)cc1 (configuration not stated)	none
Cc1ccccc1N=C(NOCc1ccc(Cl)cc1Cl)c1nonc1N	D1 antag -47.9
CCOC(=O)c1ccc(NC(=O)C(CC)Sc2nc3ccncc3[nH]2)cc1 (configuration not stated)	D1 agonist 53.1
CCOc1ccccc1NC(=O)C(=O)c1cc(C)n(-c2cccc(C)c2C)c1C	none
O=C(c1ccc(-c2ccccc2)cc1)N1CCN(C(=O)c2ccco2)CC1	D1 antag -37
Brc1ccc(-c2csc(/N=C/N3CCOCC3)n2)cc1	D1 antag -33
Cc1ccc(OCCN2CCN(C)CC2)c([N+](=O)[O-])c1	D1 antag -38
Cn1c(SCC(=O)NCc2ccco2)nnc1-c1ccccc1	D1 antag -53
CCOC(=O)C1(Cc2ccccc2)CCN(Cc2cnn(C(C)C)c2)CC1	none
COc1ccccc1NC(=O)c1cc2ccc3cccnc3c2[nH]1	none
Cc1nc(NCc2ccco2)c(C#N)c2c1COC(C)(C)C2	none
